Screening data: PubChem BioAssay, several laboratories
Cav32 inh = Cav3.2 calcium influx blockers – cell-based, Fluo-4 calcium fluorescence, FDSS, MLSMR library, primary screen; Cav3.2-expressing cells; active compounds read low; AID 449739, 2010; hit rate 4% among 100,000; B-score at 10 µM;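 active means single-dose well whose peak fluorescence ratio is a statistical outlier from its plate by either plate-standardised score or position-corrected B-score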
PTK2B oligo ant = antagonists of Pyk2 self-association, primary screen, Q293 cells, FERM NanoBiT luminescence, HTS. Protein-tyrosine kinase 2-beta (Homo sapiens), Q14289. active compounds read low. z-score (the deposit names both 25 µM and 10 µM). hit rate 0.83% among 99,000. AID 1347419, 2020;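 active means Z-score of -3 or lower, scaled per plate to the spread of control and sample wells; inactive means z-score above -3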;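 further: negative z-score means lost luminescence so less FERM oligomerization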
Ec RNAP inh = E. coli RNAP inhibitors, biochemical | inhibition, %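 (tested at 10 µM)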 | hit rate 0.2% among 62,000 | E. coli RNA polymerase, fluorescence transcription assay | DNA-directed RNA polymerase subunit beta (Escherichia coli (strain K12)), P0A8V2 | AID 559, 2006; in the data active means inhibition above about 20%;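 further: 0% = enzyme without compound and 100% = no enzyme blank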
CD11b adhes enh = enhancers of CD11b/CD18 adhesion to fibrinogen, primary screen, K562 cells, luminescence; AID 1499, 2009; Integrin beta-2 (Homo sapiens) + Integrin alpha-M (Homo sapiens), P05107+P11215; ATPlite luminescence; hit rate 0.07% among 93,000; activation, % at 10 µM;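 active means 10 µM primary screen giving 50% or more activity, confirmed by 40% or more on retest at that dose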
CD11b adhes inh = inhibitors of CD11b/CD18 adhesion to fibrinogen, primary screen, K562 cells, luminescence | hit rate 0.54% among 93,000 | inhibition, % at 10 µM | ATPlite luminescence; Mn2+ added to activate the integrin | Integrin beta-2 (Homo sapiens) + Integrin alpha-M (Homo sapiens), P05107+P11215;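 active means primary inhibition of 50% or more at 10 µM, then 40% or more on retest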
* hit, by the source's call; · = no result shown. Shown are actives, neighbours in structure and some others; about 4.2% of the full set was active somewhere.

SMILES	Cav32 inh	PTK2B oligo ant	Ec RNAP inh	CD11b adhes enh	CD11b adhes inh
O=C(CCCc1cccs1)Nc1nc2c(s1)CCCC2	-7.6*	-0.03	9	·	·
O=C(NCCc1c[nH]c2ccccc12)c1cc2sccc2n1Cc1ccccc1	-5*	1.4	·	19	-7
O=C1N(CC(=O)N2CCc3ccccc32)CCN1Cc1ccccc1Cl	-3.5*	0.13	7	-1	7
C=CCNC(=S)NNC(=O)c1cccn(Cc2ccc(Cl)c(Cl)c2)c1=O	-5.9*	1.2	·	0	16
FC(F)Sc1ccc(NC(=S)NC2CCCCC2)cc1	1.3	-1.1	·	-9	49
CCc1cc2c(=O)c(-c3cnn(-c4ccccc4)c3)c(C(F)(F)F)oc2c(CN(C)C)c1O	·	·	·	8	27
CCOC(=O)c1nnc(-c2ccccc2)o1	-4.5*	0.61	8	-1	-13
Cc1cccc(Cn2cc(SCC(=O)Nc3nccs3)c3ccccc32)c1	-4.6*	·	·	-1	21
CCOC(=O)Cn1c(=O)c2c(nc(Br)n2Cc2ccccc2Cl)n(C)c1=O	-0.1	0.46	·	·	·
CC/C(=N\OC(=O)c1ccc(OC(C)C)cc1)c1ccc(C)cc1	·	0.94	·	-7	80*
Cc1nc2scc(-c3cccs3)c2c(=O)n1-n1cccc1	-3	0.84	7	2	3
O=C(CSc1nnc(CNc2ccc(Cl)cc2)n1Cc1ccccc1)NCc1ccco1	-3.7	0.43	10	1	23
CN(C(=O)c1ccncc1)C1CC(C)(C)N(O)C(C)(C)C1	·	0.92	21*	3	5
CCOC(=O)Cn1c(S(=O)(=O)Cc2ccccc2Cl)nc(-c2ccccc2)c1-c1ccccc1	-7.3*	-2.2	·	-2	4
CC1=C(C(=O)OC2CCCC2)C(c2ccc(C)o2)C2=C(CC(c3cccs3)CC2=O)N1 (configuration not stated)	-5.9*	-1.5	8	0	36
O=C(CS(=O)(=O)c1cn(Cc2cccc(F)c2)c2ccccc12)N1CCOCC1	0.24	0.55	0	-1	-13
C/C(=N\OC(=O)c1ccc(OC(C)C)cc1)c1ccc(C)c(C)c1	-2.4	1.2	·	-6	66*
Cc1ccc(C(=O)/C=C/c2ccc(-c3ccccc3[N+](=O)[O-])o2)cc1	0.26	-0.14	·	3	-10
Cn1ncc2c(NCc3ccccc3)ncnc21	0.79	-0.53	2	-2	-7
CCC(C)(C)n1nnnc1C(c1cc2ccc(OC)cc2[nH]c1=O)N1CCc2ccccc21 (configuration not stated)	-3.9*	0.79	6	-2	-8
O/N=C(\c1ccc(Cl)cc1)c1ncc(C(F)(F)F)cc1Cl	-6.1*	1.6	·	-3	4
O=C(O)CCC(=O)Nc1ccc(Cc2ccc(NC(=O)CCC(=O)O)cc2)cc1	-0.16	2.3	·	1	7
CCOC(=O)C1=C(CNCc2ccc(C)cc2)NC(=O)NC1c1ccc(OC)cc1 (configuration not stated)	-4.7*	-0.31	0	14	22
CCc1ccc2[nH]c(=O)c(CN(Cc3ccc4c(c3)OCO4)C(=O)c3ccco3)cc2c1	-3.3*	·	-4	·	·
Cc1oc(-c2ccccc2)cc1C(=O)Nc1cccc(C(=O)O)c1	-0.064	-0.82	7	-8	·
SMILES	Cav32 inh	PTK2B oligo ant	Ec RNAP inh	CD11b adhes enh	CD11b adhes inh
COc1ccc([N+](=O)[O-])cc1NC1C2CC3CC(C2)CC1C3 (configuration not stated)	-0.26	0.98	·	0	5
Cc1cc(/C=C(\C#N)C(=O)NCc2ccco2)c(C)n1C1CCCC1	-2	-0.41	·	0	0
CC(C)OC(=O)c1cc2c(ccn2C)n1CC(=O)N1CCC(Cc2ccccc2)CC1	-7.9*	0.09	·	·	·
Cc1cccc(N2CCN(C(=O)CCCOc3ccccc3)CC2)c1C	-7.7*	-0.91	6	1	39
COc1ccc(OC)c(C(c2nnnn2Cc2ccccc2)N2CCN(C3CCCCC3)CC2)c1 (configuration not stated)	-2.9	0.74	1	1	-6
CC1CCN(c2ccccc2NC(=O)c2ccc(F)cc2)CC1	-3.5	-0.05	·	1	-17
CCOC(=O)C1=C(C)NC2=C(C(=O)CC(c3cccs3)C2)C1c1cccs1 (configuration not stated)	-0.55	-3.3*	·	·	·
CCOc1ccc(C2/C(=C(\O)c3ccc(OC)c(OC)c3)C(=O)C(=O)N2c2cc(C)on2)cc1OC (configuration not stated)	-0.072	-0.6	-10	-4	-8
O=C(c1cc2ccccc2oc1=O)N(Cc1ccccc1)Cc1ccc2c(c1)OCO2	-6.1*	-3.1*	·	·	·
CCc1cc(-c2n[nH]c(C)c2Oc2ccc(C(C)C)cc2)c(O)cc1O	-0.037	-1.7	·	-1	22
Cn1cnnc1SCC(=O)Nc1ccc2nc(SCc3ccccc3F)sc2c1	0.12	-1.4	·	-1	18
COC(C[C@@H](O)C[C@@H](O)COCc1ccccc1)OC	-0.00076	·	·	·	·
COC(=O)C(NC(=O)c1ccccc1C)(Nc1ncc(S(=O)(=O)c2ccc([N+](=O)[O-])cc2)s1)C(F)(F)F (configuration not stated)	-7.8*	0.24	·	-1	39
Cc1ccc(C(=O)/C=C/c2ccc(Br)cc2)o1	0.53	0.05	·	·	·
COC(C[C@H]1O[C@H]1[C@H](O)[C@H](C)OCc1ccccc1)OC	-1.1	·	·	·	·
Cn1cccc1/C=N/NC(=O)C12CC3CC(CC(C3)C1)C2	·	·	·	6	-15
CCOC(=O)CSc1nc2ccccc2c(=O)n1CC1COc2ccccc2O1 (configuration not stated)	0.28	-1.9	4	1	-14
O=C1c2cccc3c(N4CCCCC4)ccc(c23)C(=O)N1CCO	-6.1*	-0.77	·	-2	1
CCN(CC)C(=O)N1c2ccccc2C=Cc2ccccc21	-8.6*	-1.2	·	2	0
